Screen size: about 57,000 […]; about 3,700 (6.5%) were called active. Rule as the data show it: active = GI50 up to about 1.1 µM and inactive = higher. A selection follows. Entries with a potency or affinity are not part of this list.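 Test compounds were applied to cells in 96-well plates for 48 hours at 5 doses. GI50: concentration for 50% inhibition of growth.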 Where only a bound is given, the exact number is not on record here.

Data on eleven substances can be found in ChEMBL document CHEMBL1201862, “PubChem BioAssay data set” (2004).

This assay concerns IGROV-1. Nature of the assay: NCI tumour cell line growth inhibition, 48 h.
As to “[Bis(aminomethyl)pentamethylenesilane]dichloropaltinum(II), CHEMBL2146202”, the GI50 came out at 41.9 µM.
Next, “[Bis(aminomethyl)pentamethylenesilane]tetrachloropaltinum(IV), CHEMBL2146204”: 10.5 µM; CISPLATIN, CHEMBL11359: 2.02 µM.
With “mu-(1,7-nanodiamine-N,N')bis-(cis-aminedichloroplatimum (II)), CHEMBL2146215”, the GI50 was determined as 29 µM.
Substance “[Bis(aminomethyl)tetramethylenesilane]dichloropaltinum(II), CHEMBL2146205” yielded a GI50 of 36.8 µM.
In turn, “[Bis(aminomethyl)dimethylsilane]dichloroplatinum (II), CHEMBL2146201” showed a GI50 of more than 100 µM.
Regarding “[Bis(aminomethyl)diethylsilane]tetrachloroplatinum(IV), CHEMBL2146203”, the GI50 is 15.5 µM.
As for “[Bis(aminomethyl)ethylmethylsilane]tetrachloroplatinum(IV), CHEMBL2146192”, the GI50 was determined as 16 µM.
“cis-Bis[[(trimethylsilyl)methyl]amino]tetrachloroplatinum(IV), CHEMBL2146191” registered a GI50 of 15.4 µM.
For “[Bis(aminomethyl)dimethylsilane]tetrachloroplatinum(IV), CHEMBL2146190”, the GI50 amounted to 15.4 µM.
“[Bis(aminomethyl)tetramethylenesilane]tetrachloropaltinum(IV), CHEMBL2146189” showed a GI50 of 6.1 µM.
